Drawing on article PMC7862700, “An all-to-all approach to the identification of sequence-specific readers for epigenetic DNA modifications on cytosine”, this text covers binding signal for one sequence.

Assay in all cases: DAPPL (digital affinity profiling via proximity ligation, sequencing); 10 mM Tris-HCl pH 7.5, 50 mM NaCl, 1 mM DTT, 4% glycerol, room temperature, 30 min; GST-TFs on glutathione beads, 16-mer random dsDNA library, 0.1% formaldehyde crosslink after washing; high values mean tight binding
One test concerns the target T1, FEV (Homo sapiens, UniProt Q99581 1-238).
T1 sequence: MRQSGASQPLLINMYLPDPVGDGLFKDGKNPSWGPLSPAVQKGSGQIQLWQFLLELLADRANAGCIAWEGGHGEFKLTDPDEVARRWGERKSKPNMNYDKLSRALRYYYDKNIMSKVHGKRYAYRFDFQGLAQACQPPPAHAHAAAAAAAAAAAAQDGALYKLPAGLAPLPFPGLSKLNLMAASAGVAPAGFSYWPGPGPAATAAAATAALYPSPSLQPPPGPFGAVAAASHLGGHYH
To be noted: protein: recombinant; tags: N-terminal GST; dsDNA, one strand shown. The essentials:
(§1)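 Human transcription factors were made in yeast as GST fusions, captured on glutathione beads and barcoded with DNA. With a tag-only sample included, the pool was incubated with 200 nmole of a random double-stranded 16-mer DNA library in Tris/NaCl/DTT/glycerol buffer at room temperature for 30 min, then crosslinked with 0.1% formaldehyde after washing, ligated by proximity, amplified and sequenced. For binding signal, each hexamer's read frequency for a factor is divided by its frequency for the tag-only sample.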

The target of another test is ETV5 (Homo sapiens, UniProt P41161 1-510). Particulars: protein: recombinant; tags: N-terminal GST; dsDNA, one strand shown. The essentials: as §1
For a further test, the target named is HSF1 (Homo sapiens, UniProt Q00613 1-529). Particulars: protein: recombinant; tags: N-terminal GST; chain copies: 3; dsDNA, one strand shown. An outline of the steps: as §1
The next test concerns the target T2, SPIC (Homo sapiens, UniProt Q8N5J4 1-248).
T2 sequence: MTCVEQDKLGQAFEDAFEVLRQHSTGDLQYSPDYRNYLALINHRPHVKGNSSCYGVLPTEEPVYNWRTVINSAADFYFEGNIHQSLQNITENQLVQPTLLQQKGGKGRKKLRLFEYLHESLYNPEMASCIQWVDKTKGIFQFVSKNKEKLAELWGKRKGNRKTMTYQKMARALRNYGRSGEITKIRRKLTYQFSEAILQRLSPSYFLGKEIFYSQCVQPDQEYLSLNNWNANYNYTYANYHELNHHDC
To be noted: protein: recombinant; tags: N-terminal GST; dsDNA, one strand shown. The essentials: as §1

A further test concerns the target ELF4 (Homo sapiens, UniProt Q99607 1-663). To be noted: protein: recombinant; tags: N-terminal GST; dsDNA, one strand shown. The essentials: as §1
Another test concerns the target T3, ELK4 (Homo sapiens, UniProt P28324-2 1-405).
T3 sequence: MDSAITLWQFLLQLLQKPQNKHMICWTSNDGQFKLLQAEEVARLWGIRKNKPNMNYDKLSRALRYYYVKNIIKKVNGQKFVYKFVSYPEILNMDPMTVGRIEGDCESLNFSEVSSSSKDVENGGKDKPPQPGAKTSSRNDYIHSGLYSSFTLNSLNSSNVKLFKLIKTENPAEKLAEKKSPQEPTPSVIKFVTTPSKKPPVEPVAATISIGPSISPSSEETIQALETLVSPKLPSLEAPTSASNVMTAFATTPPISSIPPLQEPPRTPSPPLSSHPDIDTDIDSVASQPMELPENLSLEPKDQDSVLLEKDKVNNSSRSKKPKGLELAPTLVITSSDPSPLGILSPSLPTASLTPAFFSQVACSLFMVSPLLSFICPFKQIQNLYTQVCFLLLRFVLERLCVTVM
To be noted: protein: recombinant; tags: N-terminal GST; dsDNA, one strand shown. An outline of the steps: as §1

In the next test the target is T4, ETV2 (Homo sapiens, UniProt O00321 1-342).
T4 sequence: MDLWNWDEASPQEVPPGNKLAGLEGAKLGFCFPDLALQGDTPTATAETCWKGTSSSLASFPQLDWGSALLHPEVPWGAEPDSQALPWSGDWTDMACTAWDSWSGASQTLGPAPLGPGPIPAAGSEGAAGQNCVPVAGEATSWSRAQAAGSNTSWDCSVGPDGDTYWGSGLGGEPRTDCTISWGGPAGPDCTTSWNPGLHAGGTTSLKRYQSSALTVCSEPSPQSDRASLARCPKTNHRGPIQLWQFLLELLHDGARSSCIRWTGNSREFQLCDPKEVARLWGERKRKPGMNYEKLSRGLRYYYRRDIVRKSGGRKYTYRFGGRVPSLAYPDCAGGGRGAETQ
To be noted: protein: recombinant; tags: N-terminal GST; dsDNA, one strand shown. The essentials: as §1

A further test deals with T5, ELF3 (Homo sapiens, UniProt P78545 1-371).
T5 sequence: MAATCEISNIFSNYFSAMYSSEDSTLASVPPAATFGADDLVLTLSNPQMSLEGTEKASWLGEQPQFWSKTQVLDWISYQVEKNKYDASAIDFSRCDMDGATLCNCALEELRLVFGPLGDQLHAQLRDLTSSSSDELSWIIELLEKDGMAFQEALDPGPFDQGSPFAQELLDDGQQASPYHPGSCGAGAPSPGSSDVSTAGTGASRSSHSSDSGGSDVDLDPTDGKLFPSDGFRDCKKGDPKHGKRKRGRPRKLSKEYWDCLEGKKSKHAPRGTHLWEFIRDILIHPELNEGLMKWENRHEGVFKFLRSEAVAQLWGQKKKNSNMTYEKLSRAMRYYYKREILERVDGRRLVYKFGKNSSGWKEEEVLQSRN
To be noted: protein: recombinant; tags: N-terminal GST; dsDNA, one strand shown. The essentials:
as §1

The target of the next test is CRX (Homo sapiens, UniProt O43186 1-299). Particulars: protein: recombinant; tags: N-terminal GST; dsDNA, one strand shown. An outline of the steps:
as §1

For the next test, the target named is ETV1 (Homo sapiens, UniProt P50549 1-477). Particulars: protein: recombinant; tags: N-terminal GST; dsDNA, one strand shown. An outline of the steps:
as §1

The target in a further test is T6, ERF (Homo sapiens, UniProt P50548 1-548).
T6 sequence: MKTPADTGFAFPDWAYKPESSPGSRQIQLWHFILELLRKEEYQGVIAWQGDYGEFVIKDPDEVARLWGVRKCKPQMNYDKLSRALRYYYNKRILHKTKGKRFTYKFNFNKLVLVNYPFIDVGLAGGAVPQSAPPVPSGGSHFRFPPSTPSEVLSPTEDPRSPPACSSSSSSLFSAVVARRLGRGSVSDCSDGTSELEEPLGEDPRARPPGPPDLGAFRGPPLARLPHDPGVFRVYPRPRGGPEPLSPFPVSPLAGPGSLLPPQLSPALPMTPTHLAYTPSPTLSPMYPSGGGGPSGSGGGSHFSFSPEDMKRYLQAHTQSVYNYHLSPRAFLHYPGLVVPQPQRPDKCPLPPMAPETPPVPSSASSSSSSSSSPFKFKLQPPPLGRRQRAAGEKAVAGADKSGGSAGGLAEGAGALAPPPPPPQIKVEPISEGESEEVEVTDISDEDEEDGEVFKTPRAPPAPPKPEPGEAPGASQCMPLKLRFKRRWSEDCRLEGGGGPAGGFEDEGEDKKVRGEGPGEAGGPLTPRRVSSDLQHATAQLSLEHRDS
Particulars: protein: recombinant; tags: N-terminal GST; dsDNA, one strand shown. An outline of the steps:
as §1

The target in a further test is T7, ETV3L (Homo sapiens, UniProt Q6ZN32 1-361).
T7 sequence: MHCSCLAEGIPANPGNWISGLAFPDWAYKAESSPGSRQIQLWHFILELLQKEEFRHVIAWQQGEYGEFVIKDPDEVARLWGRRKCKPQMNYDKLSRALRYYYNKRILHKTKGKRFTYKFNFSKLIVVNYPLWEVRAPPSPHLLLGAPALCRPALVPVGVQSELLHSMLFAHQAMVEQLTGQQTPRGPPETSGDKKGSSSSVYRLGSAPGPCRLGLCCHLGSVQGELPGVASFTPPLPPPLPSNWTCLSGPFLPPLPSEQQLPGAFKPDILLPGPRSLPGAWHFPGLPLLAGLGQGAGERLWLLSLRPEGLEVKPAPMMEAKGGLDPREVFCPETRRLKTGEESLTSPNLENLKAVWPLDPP
Particulars: protein: recombinant; tags: N-terminal GST; dsDNA, one strand shown. An outline of the steps:
as §1

The next test deals with T8, ETS2 (Homo sapiens, UniProt P15036 1-469).
T8 sequence: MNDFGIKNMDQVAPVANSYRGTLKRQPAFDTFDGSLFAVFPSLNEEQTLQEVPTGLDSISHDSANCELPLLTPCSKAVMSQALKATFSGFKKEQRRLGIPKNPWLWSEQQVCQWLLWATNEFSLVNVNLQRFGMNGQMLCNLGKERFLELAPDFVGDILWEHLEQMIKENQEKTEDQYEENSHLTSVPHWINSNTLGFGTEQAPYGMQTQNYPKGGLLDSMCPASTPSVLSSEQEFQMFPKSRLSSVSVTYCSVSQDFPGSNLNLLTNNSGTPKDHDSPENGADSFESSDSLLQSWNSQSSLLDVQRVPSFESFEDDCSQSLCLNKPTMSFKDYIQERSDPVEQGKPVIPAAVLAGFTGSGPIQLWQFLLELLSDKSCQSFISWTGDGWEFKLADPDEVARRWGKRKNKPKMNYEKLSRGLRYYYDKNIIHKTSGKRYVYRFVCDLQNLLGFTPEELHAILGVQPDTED
To be noted: protein: recombinant; tags: N-terminal GST; dsDNA, one strand shown. The essentials:
as §1

The next test concerns the target T9, SPDEF (Homo sapiens, UniProt O95238 1-335).
T9 sequence: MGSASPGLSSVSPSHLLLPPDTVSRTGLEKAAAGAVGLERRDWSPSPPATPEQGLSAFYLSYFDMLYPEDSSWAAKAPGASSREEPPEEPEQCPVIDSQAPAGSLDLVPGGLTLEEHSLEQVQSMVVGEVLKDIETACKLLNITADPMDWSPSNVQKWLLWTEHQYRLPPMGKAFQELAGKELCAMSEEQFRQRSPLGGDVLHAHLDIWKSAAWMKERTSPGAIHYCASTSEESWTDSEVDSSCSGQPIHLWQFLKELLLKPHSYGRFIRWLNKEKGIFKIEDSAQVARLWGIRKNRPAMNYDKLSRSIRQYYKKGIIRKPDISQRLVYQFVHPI
To be noted: protein: recombinant; tags: N-terminal GST; dsDNA, one strand shown. The essentials:
as §1

A further test addresses T10, ETV7 (Homo sapiens, UniProt Q9Y603 1-341).
T10 sequence: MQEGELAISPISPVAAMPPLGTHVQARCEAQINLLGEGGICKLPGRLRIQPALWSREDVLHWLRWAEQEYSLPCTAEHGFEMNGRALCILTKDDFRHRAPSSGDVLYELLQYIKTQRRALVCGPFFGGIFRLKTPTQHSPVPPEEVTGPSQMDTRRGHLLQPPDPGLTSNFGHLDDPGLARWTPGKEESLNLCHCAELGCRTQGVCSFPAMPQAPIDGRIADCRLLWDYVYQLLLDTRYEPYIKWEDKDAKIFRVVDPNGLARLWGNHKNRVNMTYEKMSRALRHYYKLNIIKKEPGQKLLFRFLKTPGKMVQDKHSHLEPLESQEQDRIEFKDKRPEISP
Particulars: protein: recombinant; tags: N-terminal GST; dsDNA, one strand shown. An outline of the steps:
as §1

The target in a further test is T11, ELF5 (Homo sapiens, UniProt Q9UKW6-2 1-255).
T11 sequence: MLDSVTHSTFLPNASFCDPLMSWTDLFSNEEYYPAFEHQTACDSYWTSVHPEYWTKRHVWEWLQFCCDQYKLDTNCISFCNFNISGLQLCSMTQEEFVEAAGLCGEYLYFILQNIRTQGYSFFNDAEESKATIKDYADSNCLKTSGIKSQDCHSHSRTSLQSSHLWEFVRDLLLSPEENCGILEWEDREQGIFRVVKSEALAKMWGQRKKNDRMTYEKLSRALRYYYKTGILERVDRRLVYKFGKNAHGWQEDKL
To be noted: protein: recombinant; tags: N-terminal GST; dsDNA, one strand shown. An outline of the steps:
as §1

In a further test the target is T12, ETV3 (Homo sapiens, UniProt P41162-2 1-143).
T12 sequence: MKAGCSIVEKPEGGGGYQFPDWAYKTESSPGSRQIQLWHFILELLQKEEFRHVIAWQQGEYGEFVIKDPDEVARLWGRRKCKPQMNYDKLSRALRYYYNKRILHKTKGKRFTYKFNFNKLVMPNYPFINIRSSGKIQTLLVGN
Particulars: protein: recombinant; tags: N-terminal GST; dsDNA, one strand shown. An outline of the steps: as §1

Another test addresses ETV6 (Homo sapiens, UniProt P41212 1-452). To be noted: protein: recombinant; tags: N-terminal GST; dsDNA, one strand shown. An outline of the steps:
as §1

Chain of ETV1 (P50549 whole entry): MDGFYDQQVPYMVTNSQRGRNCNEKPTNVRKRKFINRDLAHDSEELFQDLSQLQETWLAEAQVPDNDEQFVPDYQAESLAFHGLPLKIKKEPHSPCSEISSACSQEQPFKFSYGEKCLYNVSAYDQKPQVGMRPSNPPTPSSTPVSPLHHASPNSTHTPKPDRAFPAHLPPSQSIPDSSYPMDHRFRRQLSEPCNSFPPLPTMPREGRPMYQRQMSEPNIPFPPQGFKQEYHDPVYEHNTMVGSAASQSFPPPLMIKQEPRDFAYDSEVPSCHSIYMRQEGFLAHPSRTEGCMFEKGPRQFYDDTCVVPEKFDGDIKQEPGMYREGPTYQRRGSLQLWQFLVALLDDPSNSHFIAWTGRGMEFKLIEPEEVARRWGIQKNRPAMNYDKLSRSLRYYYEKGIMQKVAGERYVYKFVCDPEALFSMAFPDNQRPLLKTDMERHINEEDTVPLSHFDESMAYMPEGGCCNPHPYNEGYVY
Chain of ELF4 (Q99607 whole entry): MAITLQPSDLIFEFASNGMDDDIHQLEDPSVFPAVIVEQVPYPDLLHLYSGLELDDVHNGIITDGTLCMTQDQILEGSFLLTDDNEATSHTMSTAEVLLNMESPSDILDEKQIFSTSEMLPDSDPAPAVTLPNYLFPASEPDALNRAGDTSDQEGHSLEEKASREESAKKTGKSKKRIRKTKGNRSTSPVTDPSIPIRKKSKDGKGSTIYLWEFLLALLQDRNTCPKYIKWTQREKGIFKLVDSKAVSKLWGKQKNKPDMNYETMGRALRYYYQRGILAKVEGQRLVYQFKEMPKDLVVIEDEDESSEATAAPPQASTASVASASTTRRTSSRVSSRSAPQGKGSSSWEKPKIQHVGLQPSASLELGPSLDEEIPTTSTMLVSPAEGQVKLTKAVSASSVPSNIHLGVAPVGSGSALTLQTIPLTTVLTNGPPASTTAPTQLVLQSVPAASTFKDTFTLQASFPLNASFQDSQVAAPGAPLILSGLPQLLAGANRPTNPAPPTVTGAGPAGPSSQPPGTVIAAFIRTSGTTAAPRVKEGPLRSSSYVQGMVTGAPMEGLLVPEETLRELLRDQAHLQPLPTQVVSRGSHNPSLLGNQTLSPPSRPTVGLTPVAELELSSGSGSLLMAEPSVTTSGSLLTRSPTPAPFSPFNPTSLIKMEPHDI
Chain of HSF1 (Q00613 whole entry): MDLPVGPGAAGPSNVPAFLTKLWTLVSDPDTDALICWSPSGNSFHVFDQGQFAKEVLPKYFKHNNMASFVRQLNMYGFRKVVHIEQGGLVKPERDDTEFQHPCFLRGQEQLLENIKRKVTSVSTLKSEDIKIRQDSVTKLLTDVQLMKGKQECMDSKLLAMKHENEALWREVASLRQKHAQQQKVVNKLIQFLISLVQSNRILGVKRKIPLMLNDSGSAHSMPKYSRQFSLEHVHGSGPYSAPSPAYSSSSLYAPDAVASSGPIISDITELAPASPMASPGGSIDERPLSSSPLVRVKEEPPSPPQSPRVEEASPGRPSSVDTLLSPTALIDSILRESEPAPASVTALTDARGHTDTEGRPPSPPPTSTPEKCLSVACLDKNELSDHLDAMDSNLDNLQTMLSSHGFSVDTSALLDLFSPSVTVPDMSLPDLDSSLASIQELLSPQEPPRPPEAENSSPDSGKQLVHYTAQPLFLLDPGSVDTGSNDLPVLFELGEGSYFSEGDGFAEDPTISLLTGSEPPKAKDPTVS
Chain of ETV5 (P41161 whole entry): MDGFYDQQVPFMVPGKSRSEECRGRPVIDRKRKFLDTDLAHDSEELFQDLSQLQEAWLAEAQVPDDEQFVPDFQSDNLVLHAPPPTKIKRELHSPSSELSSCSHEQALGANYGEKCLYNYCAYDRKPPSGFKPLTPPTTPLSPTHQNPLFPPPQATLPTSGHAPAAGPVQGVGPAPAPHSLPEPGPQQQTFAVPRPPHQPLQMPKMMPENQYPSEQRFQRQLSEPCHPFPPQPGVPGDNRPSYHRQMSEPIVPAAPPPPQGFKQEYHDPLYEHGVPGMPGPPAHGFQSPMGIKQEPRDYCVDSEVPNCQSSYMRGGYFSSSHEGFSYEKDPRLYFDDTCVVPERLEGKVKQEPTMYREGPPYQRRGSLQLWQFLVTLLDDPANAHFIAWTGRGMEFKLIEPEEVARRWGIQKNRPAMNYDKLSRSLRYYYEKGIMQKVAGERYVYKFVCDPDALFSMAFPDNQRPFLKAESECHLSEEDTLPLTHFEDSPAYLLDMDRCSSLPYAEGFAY
Chain of ETV6 (P41212 whole entry): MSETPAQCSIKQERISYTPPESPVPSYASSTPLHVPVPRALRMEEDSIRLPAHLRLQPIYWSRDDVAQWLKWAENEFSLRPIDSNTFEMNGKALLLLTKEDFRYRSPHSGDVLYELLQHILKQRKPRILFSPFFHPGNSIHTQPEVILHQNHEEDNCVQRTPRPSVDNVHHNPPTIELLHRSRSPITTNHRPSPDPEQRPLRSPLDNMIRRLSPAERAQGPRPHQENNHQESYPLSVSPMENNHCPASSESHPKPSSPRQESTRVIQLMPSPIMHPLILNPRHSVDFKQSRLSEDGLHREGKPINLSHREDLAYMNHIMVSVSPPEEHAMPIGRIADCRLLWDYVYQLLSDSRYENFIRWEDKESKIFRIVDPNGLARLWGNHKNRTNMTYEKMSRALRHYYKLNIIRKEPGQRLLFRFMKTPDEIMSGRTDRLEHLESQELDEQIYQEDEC
Chain of CRX (O43186 whole entry): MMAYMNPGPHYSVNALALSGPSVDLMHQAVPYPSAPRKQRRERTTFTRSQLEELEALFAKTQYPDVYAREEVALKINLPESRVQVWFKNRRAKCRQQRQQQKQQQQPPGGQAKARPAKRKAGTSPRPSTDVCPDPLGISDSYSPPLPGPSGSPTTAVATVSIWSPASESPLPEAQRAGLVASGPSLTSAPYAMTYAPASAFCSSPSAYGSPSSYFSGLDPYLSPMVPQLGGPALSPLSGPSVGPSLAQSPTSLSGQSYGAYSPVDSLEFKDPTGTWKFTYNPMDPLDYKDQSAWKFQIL

As to TTATCC, the binding signal with FEV was 1.44 fold enrichment (6-mer frequency, TF over GST control); with ETV5, 1.45 fold enrichment (6-mer frequency, TF over GST control); in the test with HSF1, 2.49 fold enrichment (6-mer frequency, TF over GST control); in the test with SPIC, 1.51 fold enrichment (6-mer frequency, TF over GST control); in the test with ELF4, 1.33 fold enrichment (6-mer frequency, TF over GST control); with ELK4, 1.45 fold enrichment (6-mer frequency, TF over GST control). The binding signal is 1.61 fold enrichment (6-mer frequency, TF over GST control) with ETV2; 1.41 fold enrichment (6-mer frequency, TF over GST control) with ELF3; 3.97 fold enrichment (6-mer frequency, TF over GST control) with CRX; 1.27 fold enrichment (6-mer frequency, TF over GST control) in the test with ETV1; 1.44 fold enrichment (6-mer frequency, TF over GST control) in the test with ERF; 1.38 fold enrichment (6-mer frequency, TF over GST control) with ETV3L. Also, the binding signal in the test with ETS2 was 1.51 fold enrichment (6-mer frequency, TF over GST control); in the test with SPDEF, 1.76 fold enrichment (6-mer frequency, TF over GST control); with ETV7, 1.44 fold enrichment (6-mer frequency, TF over GST control); with ELF5, 1.56 fold enrichment (6-mer frequency, TF over GST control); with ETV3, 1.51 fold enrichment (6-mer frequency, TF over GST control); with ETV6 it was 1.47 fold enrichment (6-mer frequency, TF over GST control).
